AmpC no deterg – AmpC beta-lactamase inhibition without detergent. 330,000 tested, 0.52% active. P00811. Potency, µM (top dose mostly 57.1 µM), for inactives: at the highest dose activity change, negative = inhibition, actives largely listed as inhibitors. AmpC nitrocefin hydrolysis, absorbance 480 nm, 0.0001% Triton;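 note: plate controls were no compound for no effect and no enzyme for full effect; nearly all actives have a fitted effect of over 20% in size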
Target sequence (P00811 whole entry, looked up): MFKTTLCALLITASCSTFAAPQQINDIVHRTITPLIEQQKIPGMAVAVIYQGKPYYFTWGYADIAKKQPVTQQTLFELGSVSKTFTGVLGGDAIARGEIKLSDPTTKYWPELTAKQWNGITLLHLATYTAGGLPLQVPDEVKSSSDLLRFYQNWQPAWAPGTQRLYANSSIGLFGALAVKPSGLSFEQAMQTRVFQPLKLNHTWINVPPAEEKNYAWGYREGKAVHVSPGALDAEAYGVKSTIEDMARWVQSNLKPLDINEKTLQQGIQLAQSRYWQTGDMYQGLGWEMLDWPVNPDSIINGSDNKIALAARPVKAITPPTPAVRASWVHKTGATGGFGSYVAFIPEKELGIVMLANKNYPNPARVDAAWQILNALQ
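AmpC (5.3 nM in the dispensed reagent) in 20 mM phosphate pH 7.0 with 0.01% (detergent screen) or 0.0001% Triton X-100 was preincubated with compounds for 15 min at room temperature. Nitrocefin was then added from an 800 uM solution, and hydrolysis was followed at 480 nm.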
Pf growth 96h – inhibits malaria parasite growth, 96 h. P. falciparum luciferase reporter growth, 96 h. Potency, µM (doses to about 28.7 µM), for the others: at the top dose activity change, negative = inhibition, hits mostly inhibitors. 320,000 tested, 6.9% active
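Two parasite generations (96 h, 37 C, 5% CO2) of compound exposure in infected erythrocytes (0.05% parasitemia, 2% hematocrit). Luciferase-reporter P. falciparum; decreased luminescence indicates inhibited growth, aimed at apicoplast-acting delayed death.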
AMA1 RON2 block – disrupts binding of P. falciparum AMA1 to RON2; Potency, µM (top dose mostly 58.2 µM), without a hit: at the top dose activity change, negative = inhibition, usual class: inhibitors; AID 720542; AlphaScreen AMA1-biotinylated RON2 peptide binding; 360,000 tested, 0.2% active;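 note: 0% = vehicle wells and -100% = peptide control; nearly all actives have a fitted effect of over 45% in size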
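AMA1 (3D7) with his tag at 25 nM final met compounds first, then biotinylated RON2 peptide at 25 nM; detection used donor plus acceptor beads, 10 µg/mL apiece, read by AlphaScreen after 30 min at room temperature.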
HCV inhibitor – inhibitors of hepatitis C virus infection; Potency, µM (doses to about 41.8 µM), for the others: top-dose activity change, negative = inhibition, usual class: inhibitors; Huh7.5.1 HCVcc-Cre infection, luciferase reporter, 44 h; 340,000 tested, 3.4% active; AID 651820
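A cell-based infection assay in which seeded cells (1,000 per well) receive test compound after 4 h, are inoculated with HCVcc-Cre at approximately 0.5 moi, and are incubated 44 h before luminescence detection.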
AmpC detergent – inhibitors of E. coli AmpC beta-lactamase with detergent; P00811; AmpC hydrolysis of nitrocefin, absorbance 480 nm, 0.01% Triton; Potency, µM (top dose mostly 114 µM), without a hit: at the highest dose activity change, negative = inhibition, hits mostly inhibitors; 370,000 tested, 0.041% active; AID 485294;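 note: 0% = no-compound wells and -100% = no-enzyme wells; nearly all actives have a fitted effect of over 25% in size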
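20 mM phosphate pH 7.0 + 0.01% (detergent screen) or 0.0001% Triton X-100; 5.3 nM AmpC reagent; cpd preinc 15 min RT; nitrocefin (800 uM stock) to start; A480 q20 s × 4 min; Activity was normalised to no-enzyme and no-compound control wells.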
Pf growth 48h – P. falciparum growth inhibition at 48 hours (one generation) | P. falciparum luciferase growth in erythrocytes, 48 h | Potency, µM (doses to about 28.7 µM), without a hit: top-dose activity change, negative = inhibition, most hits filed as inhibitors | 310,000 tested, 5.9% active | AID 504832
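Compounds are pin-transferred into medium, infected erythrocytes (2% hematocrit, 0.1% parasitemia final) are added, and plates sit one parasite generation at 37 C in 5% CO2. Detection reagent is then added and luminescence measured.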
The depositor's hits bear a star; ? = inconclusive; / = not tested or not shown; [ ] = another dose, or the depositor's remark. This is a sample that favours compounds with a hit; in the whole collection about 11% have one here. Calls come from the whole dose curve; as a rule, active = well fitted curve in the direction sought with a large enough effect; inconclusive = small, poorly fitted or top-dose-only effect, or another doubt; inactive = no such curve, though single readings can be large; an effect the other way counts as inactive or inconclusive. Unless noted, % is set by controls: 0 for no effect and ±100 for the full control effect; potency is the fitted concentration of half-maximal effect.

SMILES	AmpC no deterg	Pf growth 96h	AMA1 RON2 block	HCV inhibitor	AmpC detergent	Pf growth 48h
Cc1nn(-c2ccccc2)nc1CNC(=O)CC(C)(C)C	-3%	25%	0%	5%	-2%	2%
COc1ccc(N2C(=O)CC(NCCNc3ccc([N+](=O)[O-])cn3)C2=O)cc1 (stereo unspecified)	-20%	107%	-16%	2%	1%	-6%
O=C1CS/C(=N/N=C/c2cccs2)N1	-22%	15%	61%	9%	3%	11%
CN(Cc1ccc(C(C)(C)C)cc1)C(=O)c1ccc2c(=O)n3c(nc2c1)CCC3	162%	?	6%	-11%	?	13µM*
Fc1cc(F)c2nc(N3CCCCC3)sc2c1	-9%	8.3µM*	-5%	1%	-1%	45%
CCOC(=O)C1=C(C)N=c2s/c(=C\c3cccc(OCC(=O)O)c3)c(=O)n2C1c1ccccc1 (stereo unspecified)	11%	0.93µM*	-4%	-14%	-15%	12µM*
Cc1ccccc1-c1cc(C(=O)NCc2cccs2)nn1CC1CC(c2cccc([N+](=O)[O-])c2)=NO1 (stereo unspecified)	-35%	2.1µM*	0%	-29%	-10%	3.3µM*
COc1ccc(-c2cc(C(=O)NCc3ccc(F)cc3)c3c(-c4ccc(F)cc4)[nH]nc3n2)cc1OC	/	/	/	/	1%	/
OC(COc1ccc2ccccc2c1)CN1CCN(c2ccc(F)cc2)CC1 (stereo unspecified)	40µM*	-28%	7%	5%	?	17%
COc1ccc(-c2noc(CSc3nnc(-c4ccncc4)n3-c3ccc(OC)cc3)n2)cc1	/	/	/	/	-3%	/
O=c1cc(CSc2n[nH]c(-c3ccccc3)n2)[nH]c2ccccc12	/	/	/	/	-1%	/
Cc1ccc(NC(=O)c2oc3ccccc3c2NC(=O)c2cc3ccccc3o2)cc1	/	/	/	/	-2%	/
CCOc1ccc(-n2cc(C(=O)N3CCC(C)CC3)c3cc(OC)c(OC)cc3c2=O)cc1	116%	77%	-3%	-12%	1%	9.3µM*
Cc1ccc(-c2nnc(Nc3ccc(Br)cc3)c3ccccc23)cc1S(=O)(=O)N1CCCCC1	/	/	/	/	10%	/
Cc1sc2ncnc(N3CCC(C(=O)N(C)CC(=O)Nc4ccc(Cl)c(C(F)(F)F)c4)CC3)c2c1C	172%	?	4%	8.9µM*	1%	9.3µM*
Cc1ccc(S(=O)(=O)Nc2ccc3c(c2)nc2n3CCN(Cc3ccccc3)C2)cc1	-29%	?	15%	16µM*	-5%	?
c1ccc2c(N3CCOCC3)nc(N3CCOCC3)nc2c1	-12%	4.1µM*	-12%	-28%	-3%	?
COc1cc(/C=N/NC(=O)C(Cc2c[nH]c3ccccc23)NC(=O)OCC(C)C)cc([N+](=O)[O-])c1O (stereo unspecified)	-52%	12µM*	6%	0%	-17%	-30%
CCOC(=O)c1c(C)[nH]c(C)c1S(=O)(=O)NCC(=O)N1CCN(c2ccccc2OC)CC1	/	/	/	/	3%	/
COc1ccc(C(=O)NC(=S)Nc2ccccc2N2CCOCC2)cc1Br	-5%	222%	9%	16µM*	?	?
Cc1ccc(CNC(=O)C2CCC(=O)N(CCc3ccc(Cl)cc3)C2)cc1 (stereo unspecified)	180%	9.3µM*	8%	10%	-2%	-12%
COc1ccc(C(=O)COC(=O)c2cc(-c3ccccc3)nc3c(C)cccc23)cc1	/	/	/	/	1%	/
Cc1onc(-c2ccccc2Cl)c1C(=O)N1CCN(Cc2ccc3c(c2)OCO3)CC1	201%	13µM*	1%	1%	-2%	-2%
Cc1ccc(-c2noc(CNC(=O)c3ccc(C)c(Cl)c3)n2)cc1	/	/	/	/	19%	/
COc1cc(/C=N/N=C(/N)c2nonc2N)cc(Br)c1OCc1ccccc1C	-47%	/	20%	?	3%	?
SMILES	AmpC no deterg	Pf growth 96h	AMA1 RON2 block	HCV inhibitor	AmpC detergent	Pf growth 48h
CN(c1ccccc1)S(=O)(=O)c1ccc(Cl)c(C(=O)Nc2nc3ccccc3[nH]2)c1	-22%	6.6µM*	62%	?	1%	?
CC(C)c1ccc(NC(=S)NC2CCN(Cc3ccccc3)CC2)cc1	-20%	?	-6%	?	?	10µM*
Cn1nnc2c(N3CCN(c4ccc(F)cc4)CC3)ncnc21	/	/	/	/	2%	/
Cc1cc(F)ccc1S(=O)(=O)Nc1ccccc1C(=O)Nc1ccccc1-c1nc2ccccc2[nH]1	-36%	1.9µM*	27%	7.9µM*	-3%	9.3µM*
CCC(=O)Nc1cc2c(cc1C(C)=O)OCCO2	-5%	-21%	8%	?	-14%	-19%
Cc1ccc2cc(CCNC(=O)C(=O)c3c[nH]c4ccccc34)c(=O)[nH]c2c1	-6%	?	17%	?	1%	9.3µM*
Cc1ccccc1CC(=O)NC1CCCCCC1	1%	?	0%	3%	?	0%
Cc1cc(NC(=O)c2ccc(-c3ccc(Br)cc3)o2)cc(-c2nc3ncccc3o2)c1O	/	/	/	/	2%	/
CCOc1cc(C(=O)NC(C)C2CC3CCC2C3)cc(OCC)c1OCC (stereo unspecified)	/	/	-14%	-15%	/	/
NC(=O)CSc1nnc(-c2ccco2)n1-c1ccccc1	0%	25%	-2%	15%	-11%	-1%

Screening results deposited in PubChem BioAssay by National Center for Advancing Translational Sciences (NCATS).
